# About 83,000 compounds went through this panel and 20% of them were active in at least one assay; those are over-represented in the sample as a whole.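 Interpretation: 100, growth as untreated; towards 0, rising growth inhibition; 0, no net growth; 0 to -100, cell death. Compounds scoring below 10 were considered active.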 Unmarked numbers belong to inactive results. Calls of active or inactive are those of the source.
# Legend:
# Test in all cases: NCI-60 one-dose screen, 48 h (100 = growth as untreated, 0 = no growth, -100 = all killed)
# Conditions in all cases: 10 µM unless noted
# HCT-15 colon = tested on: HCT-15 colon
# HT29 colon = tested on: HT29 colon
# SNB-75 CNS = tested on: SNB-75 CNS
# SNB-19 CNS = tested on: SNB-19 CNS
# U251 CNS = tested on: U251 CNS
# PC-3 prostate = tested on: PC-3 prostate
# SK-MEL-5 melanoma = tested on: SK-MEL-5 melanoma
# UACC-62 melanoma = tested on: UACC-62 melanoma
# LOX IMVI melanoma = tested on: LOX IMVI melanoma
# SK-MEL-28 melanoma = tested on: SK-MEL-28 melanoma
# SK-MEL-2 melanoma = tested on: SK-MEL-2 melanoma
# EKVX NSCLC = tested on: EKVX NSCLC
# SN12C renal = tested on: SN12C renal
# UO-31 renal = tested on: UO-31 renal
# ACHN renal = tested on: ACHN renal
# CAKI-1 renal = tested on: CAKI-1 renal
# A498 renal = tested on: A498 renal
# CCRF-CEM leukemia = tested on: CCRF-CEM leukemia
# MOLT-4 leukemia = tested on: MOLT-4 leukemia
# TK-10 renal = tested on: TK-10 renal
Structure (SMILES),growth (HCT-15 colon),growth (HT29 colon),growth (SNB-75 CNS),growth (SNB-19 CNS),growth (U251 CNS),growth (PC-3 prostate),growth (SK-MEL-5 melanoma),growth (UACC-62 melanoma),growth (LOX IMVI melanoma),growth (SK-MEL-28 melanoma),growth (SK-MEL-2 melanoma),growth (EKVX NSCLC),growth (SN12C renal),growth (UO-31 renal),growth (ACHN renal),growth (CAKI-1 renal),growth (A498 renal),growth (CCRF-CEM leukemia),growth (MOLT-4 leukemia),growth (TK-10 renal)
CCOC(=O)n1cc(C2=C(c3cn(C)c4ccccc34)COC2=O)c2ccccc21,12.2%,9.6% (active),26.4%,30.5%,14.9%,28.3%,-7.08% (active),26.1%,18.7%,47.7%,57.8%,45.2%,23.9%,34.8%,26.6%,13.2%,-14.3% (active),16.8%,18.3%,
O=C1CCC(N2C(=O)c3cccc(NCCOCCOCCNC(=O)c4cc5c(o4)C(=O)c4ccccc4C5=O)c3C2=O)C(=O)N1 (stereo unspecified),55.1%,-16.8% (active),-98.2% (active),-24.3% (active),-42% (active),6.46% (active),-98.2% (active),-81.8% (active),-74.1% (active),-38.7% (active),-27.8% (active),55.9%,-90.6% (active),51%,41.9%,22%,,14.5%,6.06% (active),36.1%
COc1cc(-c2nc(SC(C)C)nc(Nc3cccc(C)c3)c2C#N)cc(OC)c1OC,103%,98.7%,109%,103%,106%,98.6%,102%,95.2%,97.2%,107%,118%,109%,102%,84.8%,103%,94.5%,102%,104%,93.5%,
CN1CCN(CCCn2c3c(sc4ncccc43)c(=O)n3nnc(-c4ccccc4)c23)CC1,-40.1% (active),-46.2% (active),73.8%,5.98% (active),-80.8% (active),-3.82% (active),-98% (active),91%,-96% (active),111%,99.3%,97.2%,75.2%,-90.8% (active),,97.7%,150%,-20.6% (active),-35% (active),-73.3% (active)
CCCCC1COc2cccc3c(SCC(=O)N(C)c4cccc5ccccc45)cc[n+]1c23 (stereo unspecified),94.3%,103%,104%,98.7%,99.3%,95.8%,98.5%,99.9%,91.2%,111%,102%,109%,98.7%,94.1%,104%,98.7%,,,102%,96.2%
CC(=O)OC[C@]1(C)C=C2C(=O)[C@](C)(O)C3(CC3)C(C)=C2[C@H]1OC(C)=O,72.9%,69.9%,56.5%,83%,79.5%,88.1%,87.8%,103%,78.3%,109%,103%,114%,83.6%,41.5%,51.3%,84.2%,,,109%,99.1%
O=C(c1ccccc1)C(Br)C(Br)c1cccc([N+](=O)[O-])c1 (stereo unspecified),-26.6% (active),-42.4% (active),80.9%,82.4%,17.7%,67.4%,77.1%,81.4%,-79.4% (active),63.6%,69.8%,101%,67.1%,-74.8% (active),-87.9% (active),-25.5% (active),,-15.7% (active),3.67% (active),-25.4% (active)
N#C/C(=C\c1ccc[nH]1)c1cc2ccccc2[nH]1,50.2%,80.2%,62.2%,78.5%,69.7%,58%,57.2%,67.8%,75.2%,98.5%,65.9%,37.4%,72.3%,55%,69.7%,52.4%,69.2%,52%,62.9%,
O=C(N/N=C(\CS(=O)(=O)c1ccccc1)c1cc2ccccc2oc1=O)c1ccccc1,107%,108%,93.2%,99.8%,96.3%,98.3%,105%,97.9%,96.6%,107%,115%,101%,101%,94%,101%,96.4%,,106%,115%,119%
CC(=O)Nc1ccc(S(=O)(=O)N/N=C\c2ccc(Cl)c(Cl)c2)cc1,118%,102%,81.7%,103%,95.5%,83.6%,104%,99.2%,98.7%,115%,90.6%,99.7%,99.1%,,98.5%,91.5%,72.7%,92.8%,100%,93.2%
Cc1ccccc1-n1nnc(C(=O)Nc2nc(-c3ccccc3)c(-c3ccccc3)s2)c1C,67.3% [50 µM],78.7% [50 µM],5.92% [50 µM] (active),49.5% [50 µM],76.6% [50 µM],63.2% [50 µM],80.5% [50 µM],69.9% [50 µM],80.7% [50 µM],87.2% [50 µM],89% [50 µM],69.8% [50 µM],79.2% [50 µM],86% [50 µM],84.6% [50 µM],63.5% [50 µM],104% [50 µM],63.5% [50 µM],67% [50 µM],
CCCCCCCC/C=C\CCCCCCCCOc1cccc(CC(=O)NCC[N+](C)(C)C)c1,91.7%,48.3%,59.1%,60.1%,46.2%,36.4%,90.8%,80.8%,89%,99.6%,106%,92.6%,69.7%,92.6%,93.4%,71.2%,,78%,92.9%,68.6%
CCN(CC)c1ccc(/C=C(\C#N)c2cc3ccccc3[nH]2)cc1,29.7%,13.7%,55.2%,72.9%,41.7%,77%,52.1%,64%,29.7%,67.1%,43.3%,71.5%,69.4%,81.1%,70.7%,41.6%,52.7%,50.9%,37.8%,
CCN(CC)CCCNc1ccc(C)c2sc3ccccc3c(=O)c12,-13.3% (active),-24.2% (active),47.1%,46.7%,15.4%,22.7%,-99.4% (active),-49.2% (active),-93.4% (active),-80% (active),94%,87.9%,40.5%,44.7%,20.9%,64.6%,,21.8%,15.3%,
COC(=O)c1c2c(c(C)[n+]([O-])c1C)C(=O)C=C(NCc1cccc(Cl)c1)C2=O,-66.9% (active),3.61% (active),-95.4% (active),-53.4% (active),-20.7% (active),-1.7% (active),-97.1% (active),-68% (active),-57.5% (active),-1.27% (active),-32.8% (active),-57.3% (active),-90.7% (active),-18.5% (active),-44.8% (active),-14.3% (active),,-11.2% (active),-34.8% (active),14.5%
COc1cc2oc(-c3ccc(O)cc3)cc(=O)c2c(O)c1I,100%,107%,99%,95.9%,97%,97.5%,101%,102%,107%,108%,103%,87.8%,100%,93%,98.7%,96.6%,,94.9%,111%,109%

# — PubChem BioAssay (NCI)
